Inconclusive results are not listed. The source made the active and inactive calls. Unless noted, calls come from the whole dose curve.
What was measured:
[1] = qHTS assay to identify small molecule antagonists of the estrogen receptor beta (ER-beta) signaling pathway - cell viability counter screen (AID 1259382; active = well fitted curve in the direction sought with a large enough effect in the repeat runs; an effect the other way counts as inactive or inconclusive;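 note: HEK293T cells carrying ER-beta-UAS-bla reporter stimulated with estradiol; series mostly up to about 92 µM; nearly all actives have a fitted effect of over 55% in size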)
Outline: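 ER-beta-UAS-bla HEK293T cells (2,000/well, 2% charcoal-stripped FBS) were pre-incubated 6 hr at 37C, then given compound plus 1nM final 17-beta-estradiol for 16 hr. Viability was read in the same wells by CellTiter-Glo luminescence after 30 min at room temperature.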

[2] = target: Estrogen receptor (Homo sapiens) (UniProt P03372); assay: qHTS assay to identify small molecule agonists of the estrogen receptor alpha (ER-alpha) signaling pathway in the presence of an antagonist (AID 1259383); note: top concentration of the series differs between compounds; nearly all actives have a fitted effect of over 15% in size
Outline: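 VM7Luc4E2 cells (endogenous full-length ER-alpha, 4×ERE-luciferase) were precultured 5 days in phenol red-free medium with 10% charcoal-stripped FBS, given 10.0nM ICI-182,780 (final), then treated with compounds at 15 concentrations for 22hr at 37C; luminescence read with ONE-Glo.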

[3] = qHTS assay to identify small molecule agonists or antagonists of the thyroid stimulating hormone receptor (TSHR) signaling pathway - wild type cell line counter screen (AID 1259384)
Outline: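 Counter screen in untransfected Hek293: compounds (15-point titration, triplicate) plus phosphodiesterase inhibitor Ro20-1724 added after 18 h plating; 30 min RT. Intracellular cAMP via competitive d2/cryptate immunoassay, 1 h incubation.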

[4] = target: Thyrotropin receptor (Homo sapiens) (UniProt P16473); assay: qHTS assay to identify small molecule antagonists of the thyroid stimulating hormone receptor (TSHR) signaling pathway (AID 1259385); note: nearly all actives have a fitted effect of over 20% in size
Outline: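 Antagonist mode: compound-treated TSHR-expressing HEK293 cells were stimulated with 1.5 ng/mL TSH (final) in presence of Ro20-1724 for 30 min at RT. HTRF cAMP detection after 1 h; each compound tested at 15 concentrations, triplicate.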

[5] = qHTS assay to identify small molecule agonists of the estrogen receptor alpha (ER-alpha) signaling pathway in the presence of an antagonist - cell viability counter screen (AID 1259386; active = well fitted curve in the direction sought with a large enough effect in the repeat runs; an effect the other way counts as inactive or inconclusive;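 note: series mostly up to about 92 µM; cells exposed to compounds for 22 h at 37 °C before the viability read; nearly all actives have a fitted effect of over 30% in size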)
Outline: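 VM7Luc4E2 cells (endogenous full-length ER-alpha, 4×ERE-luciferase) were held 5 days in phenol red-free medium with 10% charcoal-stripped FBS, plated, then given 10.0nM ICI-182,780 and compounds at 15 concentrations for 22hr at 37C; viability read by CellTiter-Fluor fluorescence.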

[6] = target: Progesterone receptor (Homo sapiens) (UniProt P06401); assay: qHTS assay to identify small molecule agonists of the progesterone receptor (PR) signaling pathway (AID 1346784); note: nearly all actives have a fitted effect of over 30% in size
Outline: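 Agonist qHTS: compounds pinned onto 3,000 PR-UAS-bla HEK 293T cells per well in charcoal-stripped serum medium, 16hr at 37C, then beta-lactamase activity measured by LiveBLAzer FRET fluorescence after 2 hours at room temperature.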

[7] = target: Progesterone receptor (Homo sapiens) (UniProt P06401); assay: qHTS assay to identify small molecule antagonists of the progesterone receptor (PR) signaling pathway (AID 1346795; active = well fitted inhibition curve with a large enough effect in the signal ratio in the repeat runs, not every such curve was filed as active; the % refers to the signal ratio)
Outline: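 Antagonist mode with agonist R5020 at 1 nM final and 16 hr incubation at 37C. Reporter was beta-lactamase driven by UAS in HEK293T (PR-UAS-bla), 2% charcoal-stripped serum; signal from LiveBLAzer FRET substrate, 2 hr at room temperature.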

[8] = qHTS assay to identify small molecule antagonists of the progesterone receptor (PR) signaling pathway - cell viability counter screen (AID 1346798; active = well fitted curve in the direction sought with a large enough effect in the repeat runs; an effect the other way counts as inactive or inconclusive; note: series mostly up to about 92 µM; nearly all actives have a fitted effect of over 50% in size)
Outline: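 Cytotoxicity read as CellTiter-Glo luminescence (30 min, room temperature) in the same wells as the beta-lactamase readout. HEK293T PR-UAS-bla cells in charcoal-stripped 2% FBS received compound and R5020, then 16 h at 37C, 5% CO2.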

[9] = qHTS assay to identify small molecule agonists of the progesterone receptor (PR) signaling pathway - cell viability counter screen (AID 1346799); note: nearly all actives have a fitted effect of over 45% in size
Outline: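 Cytotoxicity measured by CellTiter-Glo luminescence (30 min, RT) in the same wells as the PR beta-lactamase agonist read. Those HEK293T cells had 16 h compound treatment at 37 C in 2% charcoal-stripped FBS medium.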

[10] = qHTS assay to identify small molecule antagonists of the TGF-beta/Smad signaling pathway - cell viability counter screen (AID 1346824; active = well fitted curve in the direction sought with a large enough effect in the repeat runs; an effect the other way counts as inactive or inconclusive; note: nearly all actives have a fitted effect of over 50% in size)
Outline: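 Cytotoxicity counter-screen run in the same wells as the beta-lactamase Smad reporter read: CellTiter-Glo luminescence after 30 min at room temperature. HEK 293T SBE-bla cells had 5 hr compound exposure at 37 C with TGF-beta1 (0.25 ng/mL stock).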
% is set by controls: 0 for no effect and ±100 for the full control effect.

Thyrotropin receptor (Homo sapiens), sequence (P16473 whole entry, looked up): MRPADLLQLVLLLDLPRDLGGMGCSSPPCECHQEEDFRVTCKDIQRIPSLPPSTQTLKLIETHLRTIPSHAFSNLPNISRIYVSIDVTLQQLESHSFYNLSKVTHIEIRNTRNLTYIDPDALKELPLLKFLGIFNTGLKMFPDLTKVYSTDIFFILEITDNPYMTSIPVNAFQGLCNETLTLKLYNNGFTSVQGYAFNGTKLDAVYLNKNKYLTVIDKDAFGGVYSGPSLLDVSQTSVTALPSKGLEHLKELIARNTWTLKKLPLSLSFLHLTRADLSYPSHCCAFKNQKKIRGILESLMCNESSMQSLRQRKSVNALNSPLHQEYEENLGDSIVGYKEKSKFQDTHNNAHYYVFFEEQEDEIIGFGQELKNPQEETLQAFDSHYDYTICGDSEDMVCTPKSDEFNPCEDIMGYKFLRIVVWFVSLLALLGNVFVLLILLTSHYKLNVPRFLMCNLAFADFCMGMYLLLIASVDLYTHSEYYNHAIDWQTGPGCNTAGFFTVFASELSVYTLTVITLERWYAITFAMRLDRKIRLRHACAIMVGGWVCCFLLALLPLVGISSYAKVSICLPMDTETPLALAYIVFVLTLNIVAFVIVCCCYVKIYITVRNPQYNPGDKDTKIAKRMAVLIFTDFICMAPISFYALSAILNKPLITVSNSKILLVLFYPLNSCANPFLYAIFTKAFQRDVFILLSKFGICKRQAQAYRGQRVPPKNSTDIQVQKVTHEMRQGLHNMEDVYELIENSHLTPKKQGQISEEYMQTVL
Estrogen receptor (Homo sapiens), sequence (P03372 whole entry, looked up): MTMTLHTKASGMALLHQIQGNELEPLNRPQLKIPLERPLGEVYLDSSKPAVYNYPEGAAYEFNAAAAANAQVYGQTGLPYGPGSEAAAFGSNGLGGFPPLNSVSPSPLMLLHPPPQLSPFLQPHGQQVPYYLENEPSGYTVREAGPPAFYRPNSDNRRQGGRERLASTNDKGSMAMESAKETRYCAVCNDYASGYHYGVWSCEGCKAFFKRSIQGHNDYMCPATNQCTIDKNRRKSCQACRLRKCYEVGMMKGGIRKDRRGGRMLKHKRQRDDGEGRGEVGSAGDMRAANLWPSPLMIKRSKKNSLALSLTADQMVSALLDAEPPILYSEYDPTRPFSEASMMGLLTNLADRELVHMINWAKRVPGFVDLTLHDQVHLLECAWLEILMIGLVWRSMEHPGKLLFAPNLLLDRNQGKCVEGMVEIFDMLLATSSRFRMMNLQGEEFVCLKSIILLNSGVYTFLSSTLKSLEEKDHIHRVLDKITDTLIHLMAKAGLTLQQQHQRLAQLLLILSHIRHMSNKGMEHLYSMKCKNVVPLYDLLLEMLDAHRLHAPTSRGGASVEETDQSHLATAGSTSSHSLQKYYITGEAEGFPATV
Progesterone receptor (Homo sapiens), sequence (P06401 whole entry, looked up): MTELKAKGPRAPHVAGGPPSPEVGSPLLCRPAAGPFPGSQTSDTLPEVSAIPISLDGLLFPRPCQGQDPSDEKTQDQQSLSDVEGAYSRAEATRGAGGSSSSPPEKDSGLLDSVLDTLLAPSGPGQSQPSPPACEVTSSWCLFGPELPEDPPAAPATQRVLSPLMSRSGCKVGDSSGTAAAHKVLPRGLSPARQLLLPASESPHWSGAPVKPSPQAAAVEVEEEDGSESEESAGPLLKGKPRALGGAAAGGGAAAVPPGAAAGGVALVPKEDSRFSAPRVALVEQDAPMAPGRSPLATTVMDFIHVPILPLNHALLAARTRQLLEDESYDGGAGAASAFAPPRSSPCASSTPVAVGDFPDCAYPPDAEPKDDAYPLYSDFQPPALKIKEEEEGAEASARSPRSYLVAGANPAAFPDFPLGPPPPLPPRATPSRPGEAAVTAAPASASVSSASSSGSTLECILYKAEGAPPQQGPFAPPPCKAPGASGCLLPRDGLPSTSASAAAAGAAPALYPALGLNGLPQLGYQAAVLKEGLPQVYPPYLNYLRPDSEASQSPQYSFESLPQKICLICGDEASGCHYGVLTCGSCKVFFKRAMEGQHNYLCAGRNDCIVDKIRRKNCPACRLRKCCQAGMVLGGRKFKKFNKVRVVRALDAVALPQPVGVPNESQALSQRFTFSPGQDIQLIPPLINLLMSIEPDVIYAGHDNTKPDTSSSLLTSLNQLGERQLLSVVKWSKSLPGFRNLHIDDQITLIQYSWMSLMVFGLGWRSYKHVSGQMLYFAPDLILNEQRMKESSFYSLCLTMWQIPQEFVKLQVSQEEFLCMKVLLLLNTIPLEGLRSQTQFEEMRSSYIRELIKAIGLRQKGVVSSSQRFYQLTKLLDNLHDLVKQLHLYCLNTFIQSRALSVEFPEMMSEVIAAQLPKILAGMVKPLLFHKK

C=COCCCCO
inactive: outcome [1] | Potency [2] | outcome [3] | outcome [4] | outcome [5] | Potency [6] | Potency [7] | outcome [8] | Potency [9] | outcome [10]

CCN1CCN(C(=O)N[C@@H](C(=O)N[C@@H]2C(=O)N3[C@@H]2SC(C)(C)[C@H]3C(=O)O)c2ccccc2)C(=O)C1=O
inactive: outcome [1] | Potency [2] | outcome [3] | outcome [4] | outcome [5] | Potency [6] | Potency [7] | outcome [8] | Potency [9] | outcome [10]

c1coc(Cn2cccc2)c1
inactive: outcome [1] | Potency [2] | outcome [3] | outcome [4] | outcome [5] | Potency [6] | Potency [7] | outcome [8] | Potency [9] | outcome [10]

CC(=O)/C=C/C=C1/C2CCC(C2)C1(C)C (stereo not given)
inactive: outcome [1] | Potency [2] | outcome [3] | outcome [4] | outcome [5] | Potency [6] | Potency [7] | outcome [8] | Potency [9] | outcome [10]

Cc1ccc(N)nc1
inactive: outcome [1] | Potency [2] | outcome [3] | outcome [4] | outcome [5] | Potency [6] | Potency [7] | outcome [8] | Potency [9] | outcome [10]

O=C(OOC(=O)c1ccccc1)c1ccccc1
inactive: outcome [1] | Potency [2] | outcome [3] | outcome [4] | outcome [5] | Potency [6] | Potency [7] | outcome [8] | Potency [9]

O=C(O)Cc1ccccc1Oc1ccc(Cl)cc1Cl
inactive: outcome [1] | Potency [2] | outcome [3] | outcome [4] | outcome [5] | Potency [6] | Potency [7] | outcome [8] | Potency [9] | outcome [10]

Cc1ccc(OC(=O)CC(C)C)cc1
inactive: outcome [1] | Potency [2] | outcome [3] | outcome [4] | outcome [5] | Potency [6] | Potency [7] | outcome [8] | Potency [9] | outcome [10]

CCCCc1ccc(Cl)cc1
inactive: outcome [1] | Potency [2] | outcome [3] | outcome [4] | outcome [5] | Potency [6] | Potency [7] | outcome [8] | Potency [9]

CCCCC(CC)CCC(CC(C)C)OS(=O)(=O)O (stereo not given)
inactive: outcome [1] | Potency [2] | outcome [3] | outcome [4] | outcome [5] | Potency [6] | Potency [7] | outcome [8] | Potency [9] | outcome [10]

NCC1CCC(C(=O)Oc2ccc(CCC(=O)O)cc2)CC1 (stereo not given)
inactive: outcome [1] | Potency [2] | outcome [3] | outcome [4] | outcome [5] | Potency [6] | Potency [7] | outcome [8] | Potency [9] | outcome [10]

Nc1cc(S(=O)(=O)O)ccc1O
inactive: outcome [1] | Potency [2] | outcome [3] | outcome [4] | outcome [5] | Potency [6] | Potency [7] | outcome [8] | Potency [9] | outcome [10]

CN(C)CCCN(C)C
inactive: activity change, negative = cytotoxicity [1] -0.979% [at 8.39 µM] | activation [2] -2.43% [at 8.39 µM] | cAMP activity change [3] 3.11% [at 8.39 µM] | activity change, negative = inhibition [4] 4.29% [at 8.39 µM] | activity change, negative = cytotoxicity [5] 0.833% [at 8.39 µM] | activation [6] -0.0517% [at 8.39 µM] | activity change, negative = inhibition [7] 12.8% [at 8.39 µM] | activity change, negative = cytotoxicity [8] 5.2% [at 8.39 µM] | activity change, negative = cytotoxicity [9] 1.47% [at 8.39 µM] | viability change, negative = cytotoxic [10] -1.68% [at 6.97 µM]

CCCc1ccc(O)c(OC)c1
inactive: outcome [1] | Potency [2] | outcome [3] | outcome [4] | outcome [5] | Potency [6] | Potency [7] | outcome [8] | Potency [9] | outcome [10]

NNC(=O)OCc1ccccc1
inactive: outcome [1] | Potency [2] | outcome [3] | outcome [4] | outcome [5] | Potency [6] | Potency [7] | outcome [8] | Potency [9] | outcome [10]

N[C@H]1C(O)O[C@H](CO)[C@@H](O)[C@@H]1O (stereo not given in full)
inactive: outcome [1] | Potency [2] | outcome [3] | outcome [5] | Potency [6] | Potency [7] | outcome [8] | Potency [9] | outcome [10]

CC(C)CC(O)Cc1ccccc1 (stereo not given)
inactive: outcome [1] | Potency [2] | outcome [3] | outcome [5] | Potency [6] | Potency [7] | outcome [8] | Potency [9] | outcome [10]

CCCCS
inactive: outcome [1] | Potency [2] | outcome [3] | outcome [5] | Potency [6] | Potency [7] | outcome [8] | Potency [9]

C=CC(C)(CCC=C(C)C)OC(=O)C(C)C (stereo not given)
inactive: outcome [1] | Potency [2] | outcome [4] | outcome [5] | Potency [6] | Potency [7] | outcome [8] | Potency [9] | outcome [10]

COC(=O)N/N=C/c1c[n+]([O-])c2ccccc2[n+]1[O-]
inactive: outcome [1] | Potency [2] | outcome [3] | outcome [5] | Potency [6] | Potency [7] | outcome [8] | outcome [10]

CC(=O)SC[C@@H](C)C(=O)N1CCC[C@H]1C(=O)N[C@@H](Cc1ccccc1)C(=O)O
inactive: outcome [1] | Potency [2] | outcome [3] | outcome [5] | Potency [6] | Potency [7] | outcome [8] | Potency [9]

CNC(C)=O
inactive: outcome [1] | Potency [2] | outcome [3] | outcome [4] | outcome [5] | Potency [6] | Potency [7] | outcome [8] | outcome [10]

CC(C)=CCC/C(C)=C\C#N
inactive: outcome [1] | Potency [2] | outcome [3] | outcome [4] | outcome [5] | Potency [6] | Potency [7] | outcome [10]

CC(C)(C)C(=O)CCc1ccc(Cl)cc1
inactive: outcome [1] | Potency [2] | outcome [3] | outcome [4] | outcome [5] | Potency [6] | Potency [7] | Potency [9] | outcome [10]

Reference: PubChem BioAssay (Tox21)
